Laboratory results: PubChem BioAssay AID1159580 (chemical genetic matrix, 2015)
“And” between values parts separate entries of the source, which are not always exact repeats. Identical values can stand only once. Screen size: about 5,500 compounds; about 2,000 (36%) were called active. Roughly 18% stayed inconclusive and do not appear here. Cut-off read from the data, not from the text of the source: active = normalized growth mostly below about 0.91 (no sharp cut-off); inconclusive = no clear call, values can overlap the other calls; inactive = mostly above about 0.92. This is one part of the list.

Assay: chemical genetic growth profiling, strain panel (AID 1159580);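 note: tested at 20 µM; growth read once vehicle control cultures reached saturation at 30 °C; 1 = growth at the plate median or of vehicle wells; lower values mean less growth of the strain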
Conditions: S. cerevisiae deletion strains, growth OD

Measured: normalized growth

CC1=CC(=O)C2C(C)(C)CCC[C@]2(C)[C@@]1(O)CCc1ccoc1 (some centres not stated)
inactive: locus YAL021C, strain ccr4, active compounds read low 0.986 | locus YAL026C, strain drs2, active compounds read low 1 | locus YAL030W, strain snc1, active compounds read low 0.984 | locus YBL061C, strain skt5, active compounds read low 1.02 | locus YBR009C, strain hhf1, active compounds read low 0.999 | locus YBR021W, strain FUR4, active compounds read low 1.04 | locus YBR023C, strain chs3, active compounds read low 0.982 | locus YBR171W, strain sec66, active compounds read low 0.984 | locus YBR229C, strain ROT2, active compounds read low 1.01 | locus YBR231C, strain swc5, active compounds read low 1.03 | locus YBR279W, strain paf1, active compounds read low 0.975 | locus YCL011C, strain gbp2, active compounds read low 0.996 | locus YCL016C, strain dcc1, active compounds read low 0.989 | locus YCL029C, strain bik1, active compounds read low 0.997 | locus YCL061C, strain MRC1, active compounds read low 1 | locus YCL069W, strain vba3, active compounds read low 1.01 | locus YCR088W, strain abp1, active compounds read low 0.992 | locus YDL005C, strain med2, active compounds read low 0.988 | locus YDL035C, strain GPR1, active compounds read low 1.03 | locus YDL040C, strain nat1, active compounds read low 0.998 | locus YDL074C, strain BRE1, active compounds read low 0.995 | locus YDL101C, strain DUN1, active compounds read low 0.998 | locus YDL185W, strain tfp1, active compounds read low 0.955 | locus YDL192W, strain arf1, active compounds read low 0.998 | locus YDR001C, strain nth1, active compounds read low 1.01 | locus YDR069C, strain doa4, active compounds read low 0.994 | locus YDR101C, strain arx1, active compounds read low 1.01 | locus YDR150W, strain NUM1, active compounds read low 0.988 | locus YDR159W, strain sac3, active compounds read low 1.02 | locus YDR162C, strain NBP2, active compounds read low 1 | locus YDR195W, strain ref2 1.08 | locus YDR297W, strain sur2, active compounds read low 0.991 | locus YDR318W, strain mcm21, active compounds read low 0.997 | locus YDR334W, strain swr1, active compounds read low 1.01 | locus YDR335W, strain msn5, active compounds read low 0.958 | locus YDR388W, active compounds read low 0.999 | locus YDR502C, strain sam2, active compounds read low 0.98 | locus YEL003W, strain gim4, active compounds read low 1.02 | locus YEL037C, strain rad23, active compounds read low 1 | locus YEL061C, strain CIN8 (second series), active compounds read low 0.995 | locus YEL061C, strain CIN8, active compounds read low 1 | locus YER015W, strain faa2, active compounds read low 0.99 | locus YER016W, strain bim1, active compounds read low 0.994 | locus YER110C, active compounds read low 0.987 | locus YER111C, strain swi4, active compounds read low 0.999 | locus YER155C, strain BEM2 (second series), active compounds read low 1.03 | locus YER155C, strain BEM2, active compounds read low 0.989 | locus YER167W, strain BCK2, active compounds read low 0.989 | locus YFR010W, strain ubp6, active compounds read low 1.04 | locus YGL078C, strain dbp3, active compounds read low 0.966 | locus YGL086W, strain mad1, active compounds read low 0.995 | locus YGL167C, strain pmr1, active compounds read low 0.987 | locus YGL173C, strain kem1, active compounds read low 1.01 | locus YGL227W, strain vid30, active compounds read low 0.991 | locus YGL240W, strain doc1, active compounds read low 1.01 | locus YGL248W, strain PDE1, active compounds read low 1.03 | locus YGL253W, strain hxk2, active compounds read low 1.03 | locus YGR078C, strain PAC10, active compounds read low 1.01 | locus YGR135W, strain pre9, active compounds read low 0.941 | locus YGR252W, strain gcn5, active compounds read low 1.08 | locus YHR013C, strain ard1, active compounds read low 0.98 | locus YHR027C, strain rpn1, active compounds read low 0.99 | locus YHR030C, strain SLT2, active compounds read low 1.05 | locus YHR079C, strain IRE1 (second series), active compounds read low 0.972 | locus YHR079C, strain IRE1, active compounds read low 1.04 | locus YHR094C, strain hxt1, active compounds read low 0.973 | locus YHR129C, strain ARP1, active compounds read low 0.989 | locus YHR142W, strain chs7, active compounds read low 0.96 | locus YHR200W, strain rpn10, active compounds read low 1 | locus YIL066C, strain RNR3, active compounds read low 0.998 | locus YIL073C, strain SPO22, active compounds read low 1.02 | locus YIL125W, strain kgd1, active compounds read low 0.98 | locus YIR030C, strain dcg1, active compounds read low 0.976 | locus YJL092W, strain hpr5, active compounds read low 1 | locus YJL095W, strain BCK1 (second series), active compounds read low 0.995 | locus YJL095W, strain BCK1, active compounds read low 1.02 and 1.03 | locus YJL115W, strain asf1, active compounds read low 0.982 | locus YJL129C, strain trk1, active compounds read low 0.945 | locus YJL134W, strain LCB3, active compounds read low 0.99 | locus YJL154C, strain vps35, active compounds read low 1 | locus YJL164C, strain tpk1, active compounds read low 0.955 | locus YJL166W, strain qcr8, active compounds read low 0.995 | locus YJL168C, strain set2, active compounds read low 0.983 | locus YJL187C, strain SWE1 (second series), active compounds read low 1 | locus YJL187C, strain SWE1, active compounds read low 0.992 | locus YJR043C, strain POL32, active compounds read low 1.08 | locus YJR066W, strain TOR1, active compounds read low 0.973 | locus YJR075W, strain HOC1, active compounds read low 0.994 | locus YKL009W, strain mrt4, active compounds read low 0.981 | locus YKL068W, active compounds read low 0.968 | locus YKL085W, strain MDH1 (second series), active compounds read low 0.974 | locus YKL085W, strain MDH1, active compounds read low 0.974 | locus YKL160W, strain elf1, active compounds read low 0.975 | locus YKL190W, strain CNB1, active compounds read low 0.986 | locus YKR001C, strain vps1, active compounds read low 1.04 | locus YKR026C, strain gcn3, active compounds read low 1 | locus YKR091W, strain srl3, active compounds read low 0.991 | locus YLL001W, strain dnm1, active compounds read low 0.964 | locus YLL026W, active compounds read low 0.994 | locus YLL041C, strain sdh2, active compounds read low 0.999 | locus YLR027C, strain aat2, active compounds read low 0.984 | locus YLR039C, strain RIC1, active compounds read low 1 | locus YLR058C, strain SHM2, active compounds read low 1.02 | locus YLR102C, strain apc9, active compounds read low 0.979 | locus YLR113W, strain HOG1, active compounds read low 1.02 | locus YLR221C, strain rsa3, active compounds read low 1.02 | locus YLR258W, strain gsy2, active compounds read low 0.996 | locus YLR268W, strain sec22, active compounds read low 1 | locus YLR320W, strain mms22, active compounds read low 1 | locus YLR342W, strain FKS1, active compounds read low 0.99 | locus YLR357W, strain rsc2, active compounds read low 1.04 | locus YLR370C, strain arc18, active compounds read low 0.996 | locus YLR371W, strain rom2, active compounds read low 0.983 | locus YLR384C, strain iki3, active compounds read low 0.982 | locus YLR418C, strain cdc73, active compounds read low 0.995 | locus YML016C, strain PPZ1, active compounds read low 0.998 | locus YML032C, strain rad52, active compounds read low 0.983 | locus YML120C, strain ndi1, active compounds read low 0.954 | locus YML124C, strain tub3, active compounds read low 0.993 | locus YMR058W, strain fet3, active compounds read low 1 | locus YMR078C, strain ctf18, active compounds read low 0.974 | locus YMR125W, strain sto1, active compounds read low 0.959 | locus YMR129W, active compounds read low 0.981 | locus YMR205C, strain PFK2, active compounds read low 0.922 | locus YMR223W, strain ubp8, active compounds read low 0.972 | locus YMR231W, strain pep5, active compounds read low 0.998 | locus YMR307W, strain GAS1, active compounds read low 1.13 | locus YNL067W, strain RPL9B, active compounds read low 1 | locus YNL183C, strain NPR1, active compounds read low 0.975 | locus YNL209W, strain ssb2, active compounds read low 0.987 | locus YNL233W, strain BNI4, active compounds read low 1.03 | locus YNL248C, strain rpa49, active compounds read low 0.998 | locus YNL250W, strain rad50, active compounds read low 0.927 | locus YNL271C, strain bni1, active compounds read low 0.955 | locus YNL298W, strain CLA4, active compounds read low 0.996 | locus YNL307C, strain MCK1, active compounds read low 0.986 | locus YNL322C, strain KRE1 (second series), active compounds read low 0.998 | locus YNR049C, strain mso1, active compounds read low 1 | locus YNR052C, strain pop2, active compounds read low 0.979 | locus YOL006C, strain TOP1, active compounds read low 1.15 | locus YOL012C, strain htz1 1.06 | locus YOL147C, strain pex11, active compounds read low 0.976 | locus YOR001W, strain rrp6, active compounds read low 1.06 | locus YOR061W, strain CKA2, active compounds read low 0.993 | locus YOR069W, strain VPS5, active compounds read low 0.99 | locus YOR070C, strain gyp1, active compounds read low 0.99 | locus YOR080W, strain dia2, active compounds read low 1 | locus YOR083W, strain WHI5, active compounds read low 1.01 | locus YOR106W, strain vam3, active compounds read low 1 | locus YOR136W, strain idh2, active compounds read low 0.986 | locus YOR144C, strain elg1, active compounds read low 0.986 | locus YOR184W, strain ser1, active compounds read low 1.01 | locus YOR231W, strain MKK1, active compounds read low 1.03 | locus YOR265W, strain rbl2, active compounds read low 1.02 | locus YOR270C, strain vph1, active compounds read low 0.862 | locus YOR290C, strain snf2, active compounds read low 0.959 | locus YOR316C, strain cot1, active compounds read low 0.993 | locus YPL051W, strain arl3, active compounds read low 0.959 | locus YPL078C, strain atp4, active compounds read low 0.966 | locus YPL106C, strain sse1, active compounds read low 1.02 | locus YPL240C, strain hsp82, active compounds read low 1 | locus YPL241C, strain CIN2, active compounds read low 0.985 | locus YPL256C, strain CLN2, active compounds read low 1.01 | locus YPR119W, strain clb2, active compounds read low 0.969 | locus YPR141C, strain kar3, active compounds read low 0.962 | locus YPR163C, strain tif3, active compounds read low 0.977 | locus YPR167C, strain met16, active compounds read low 0.972 | strain wtn01, active compounds read low 1.01
active: locus YDR137W, strain rgp1, active compounds read low 0.825 | locus YDR392W, strain spt3, active compounds read low 0.628 | locus YLR262C, strain YPT6 (second series), active compounds read low 0.835 | locus YNL071W, strain lat1, active compounds read low 0.902
